From the OligoGym collection

target: SCGB3A1; test: pooled miR-30 sensor sort-seq; sequence = guide strand; details: shRNA
Note: reference of the scale not given here.

Sequence | sensor-assay potency score (higher = more potent)
AGCTCAGCCACACACTTCTGGG | -1.63
TCAGCCACACACTTCTGGGAGC | -1.19
TATGAGGTGGTTCACGGGGATG | -2.01
CTCAGCAGGAGCTTCAGCGGGT | -1.59
TCCAGCGCAGCGACAGGCTGGG | -1.47
AAGAAAGCAGCAGCGGAGCTGC | -0.859
CAGCTCAGCCACACACTTCTGG | -1.81
TAAGAAAGCAGCAGCGGAGCTG | -0.766
TCTATGAGGTGGTTCACGGGGA | -0.221
ACTAAGAAAGCAGCAGCGGAGC | -1.78
AAAGCAGCAGCGGAGCTGCAGG | -1.3
TTCACGGGGATGCCCAGGCTGC | -1.89

target: SCN10A; test: as above; details: shRNA

Sequence | sensor-assay potency score (higher = more potent)
TATGATACTGACAACACTCATT | -0.905
TTGCTTCTCTATCTCCACCAGT | -0.403
TTAACCAAAATAGTGACCGTAA | 0.123
TTGACTTTCACATTGACCCAGA | 0.154
TTCAGCACCATAAATGTCCGGT | 0.128
TTGGTCATCAGTCTCCACCATC | -1.09
TTAGACAAAATCCTCTTGCCAG | -0.449
TAATGCTCTAAGAACTCTGAAT | -0.877
TATTCCAGAATCTTCGCTGTGA | 0.727
TAGTGCTGCTAGCACCTCCTGC | -0.978
TTGAGCTTCACCCACATGGGGC | -0.622
TTGTCCTGCATCGAATGCCGAG | -1.18

target: SCN2B; test: as above; details: shRNA

Sequence | sensor-assay potency score (higher = more potent)
TTAATTAGGAGGAAGAGACAGA | -0.125
TTTTTTTCTCCTCACACACTTG | -1.04
ATTGTCTGTCTGCTTAACCTGA | -0.931
TAAACTGGAAATAACTGTGAAG | -0.894
TTGATTGGCAGTTAGGTACTGA | 0.514
TTGCAAAAGAAACTCAGTCTGC | -0.173
TTGTGGTTCACTGTGTAGCAGG | -0.841
TTGCACTCCTGGTAAGTCCAGT | 0.119
TTGTCTGTCTGCTTAACCTGAC | -0.0966
TATAGCACACACAACCAAGAAA | -1.12
TTCCCTGAGAACTCCACGCGGT | -0.473
TATATCTATACCTAGAGAGAGA | -1.18

target: SCN4A; test: as above; details: shRNA

Sequence | sensor-assay potency score (higher = more potent)
TTCAGAACCATCTCTGCTGTGA | 0.403
TTGATGAGCATGTTCAGCGTTG | -0.377
TTGACCTTGACATTGAGCCAGC | -0.555
